# High-throughput results deposited in PubChem by several laboratories.
# Cardiac RTF inh = cardiac RTF calcium sensitivity inhibitors, primary screen, biochemical, IANBD-TnC fluorescence, EC70 calcium | Troponin I, cardiac muscle (Homo sapiens) + Troponin T, cardiac muscle (Homo sapiens) + … | AID 493244, 2011 | inhibition, % at 7.15 µM | 340,000 tested, 0.12% active | IANBD-labeled cardiac RTF, Ca2+ fluorescence;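 active = inhibition above the mean inhibition of all tested compounds plus 3 SD, cut at about 17% in these data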;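 also: assay run at fixed EC70 calcium of 1.6 mM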
# RTF Ca sens act = cardiac RTF calcium sensitivity activators, primary screen, biochemical, IANBD-TnC fluorescence, EC20 calcium. Troponin I, cardiac muscle (Homo sapiens) + Troponin T, cardiac muscle (Homo sapiens) + …. IANBD-labeled TnC RTF fluorescence at EC20 calcium; 0% EC20 calcium, 100% full calcium. activation, % at 7.2 µM. 340,000 tested, 0.24% active;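 active = activation above the mean over all tested compounds plus 3 SD, cut at about 30% in these data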;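 also: rise in fluorescence read as greater calcium sensitivity of cardiac thin filaments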
# CRFBP-R2 block = antagonists of CRF-BP/CRF-R2 complex, primary screen, cell-based, HEK293, calcium dye fluorescence, uHTS | inhibition, % at 11.8 µM | 350,000 tested, 0.59% active | CRF-induced calcium fluorescence;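 active = inhibition of the ligand-induced calcium signal above about 50% at the single tested concentration, limit read from the data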
# IDE inh = human IDE inhibitors in live cells, primary screen, fluorescence polarization, HEK cells, FAbetaB substrate; FAbetaB cleavage; 320,000 tested, 0.41% active; Insulin-degrading enzyme (Homo sapiens), P14735; inhibition, % at 5.59 µM; AID 434962, 2010;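 active = percent inhibition above the average of all tested compounds plus 3 SD, set per screening campaign, cut at about 16% in these data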;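 also: IDE supplied by intact live HEK cells; FP after avidin binding of uncleaved biotin substrate so inhibition keeps polarization high; 0% = DMSO wells and 100% = 60 µM reference IDE inhibitor Ii1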
# CRFBP-R2 agonist = agonists of CRF-BP/CRF-R2 complex, primary screen, cell-based, HEK293, calcium dye fluorescence, uHTS. activation, % at 13.2 µM. AID 588473, 2011. 350,000 tested, 0.46% active. calcium dye fluorescence (FLIPR); percent of saturating CRF peptide response. CRF-binding protein / CRF receptor 2 complex (human);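 active = activation of at least 50%, plus an integration ratio under a set limit after plate pattern correction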;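 also: plate controls were neutral control wells without compound for no effect and CRF at EC100 for full effect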
# IDE act = human IDE activators in live cells, primary screen, fluorescence polarization, HEK cells, FAbeta-B substrate; activation, % at 5.96 µM; FAbeta-B cleavage; 0% vehicle, 100% cell-free pure enzyme wells; 340,000 tested, 0.073% active; Insulin-degrading enzyme (Homo sapiens), P14735;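 active = activation above the mean of all tested compounds plus 3 SD, set per screening campaign, cut at about 17% in these data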
# IDE cell inh cf = human IDE inhibitors in live cells, confirmation, fluorescence polarization, HEK cells, FAbetaB substrate | shares compounds with IDE inh | FAbetaB cleavage | inhibition, % at 5.59 µM | 1,200 tested, 51% active | AID 435028, 2010;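 active = mean inhibition across triplicate wells above the cutoff set by the earlier primary insulin-degrading enzyme screen, cut at about 16% in these data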;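 also: 0% = DMSO wells and 100% = 60 µM reference IDE inhibitor Ii1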
# HEK cytotox = cytotoxicity in HEK cells, cytotoxicity control for IDE inhibitor project, cell-based, luminescence. 1,200 tested, 28% active. inhibition, % at 5.59 µM. HEK293 cytotoxicity, ATP luminescence. AID 449730, 2010. shares compounds with IDE inh; in the data active = inhibition above about 22%;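 also: 0% = vehicle wells and 100% = reference cytotoxic drug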
# Starred values were filed as active, the others as inactive; i = inactive; . = no result given; + = active, no number. An excerpt weighted towards active compounds, which were near 1.5% of everything screened.
SMILES,Cardiac RTF inh,RTF Ca sens act,CRFBP-R2 block,IDE inh,CRFBP-R2 agonist,IDE act,IDE cell inh cf,HEK cytotox
OCCC1CN(Cc2ccc3cccc(F)c3n2)CCN1Cc1ccccc1 (centres undefined),-4,4,-10,-2,0,3,.,.
COc1ccc(C2=NN(c3ccc(C=O)cc3)C(c3ccccc3)C2)cc1 (centres undefined),.,.,-8,2,1,.,.,.
Cc1cccc(Nc2cnn(C34CC5CC(CC(CC(=O)O)(C5)C3)C4)c(=O)c2Cl)c1,5,-3,-4,21*,0,-13,12,6
CN(C)c1ccc(/C=C2\SC(=S)N(Nc3ncc(C(F)(F)F)cc3Cl)C2=O)cc1,-339,147*,-147,49*,159*,-155,130*,10
COc1ccc(S(=O)(=O)c2c(N)n(Cc3ccco3)c3nc4ccccc4nc23)cc1,-27,3,-38,23*,45,-13,10,5
CCOc1ccc(NC(=O)CN(C)C(=O)c2ccc(OCC(=O)N3CCOCC3)c(OC)c2)cc1OCC,-11,5,0,.,-1,8,.,.
COc1ccc(C(C(=O)NC2CCCCC2)N(C(=O)c2sc(C)nc2C)c2ccccc2)cc1 (centres undefined),2,7,-4,0,1,4,.,.
C=CCN1C=CC(=CC=C(C#N)C#N)C=C1,-46,44*,-54,23*,67*,-29,41*,5
CN1CCN(C(=O)CCNC(=O)Cn2ccc3ccccc3c2=O)CC1,-13,6,-11,0,2,9,.,.
CCn1c(COc2ccc(C)cc2)nnc1SCc1ccc(C#N)cc1,-2,-3,15,18*,-4,0,8,13
COc1ccccc1S(=O)(=O)N(C)C[C@@H]1OCc2cn(nn2)CCCC(=O)N([C@H](C)CO)C[C@H]1C,.,.,2,.,-1,.,.,.
CC(=O)Cc1cc(O)c2ccccc2c1OC(=O)c1ccccc1,2,0,-16,43*,1,-6,37*,14
CC(=O)c1sc(N/N=C\c2ccccc2O)nc1C,0,5,-26,31*,12,-37,48*,6
O=C(CSc1nnc(-c2cccnc2)n1-c1ccccc1)N1CCN(c2ccc(F)cc2)CC1,0,4,12,21*,-1,-34,10,21
O=C(COc1ccc(C(=O)NCCN2CCOCC2)cc1)Nc1cccc(C(F)(F)F)c1,-3,-7,8,-2,0,5,.,.
c1cc(C2CCN(Cc3nc(-c4ccc5c(c4)OCO5)no3)CC2)ccn1,-8,-2,11,-4,0,6,.,.
CCCCCCN1C=CC(=C/C=C(\C#N)C(=O)OCC)C=C1,-262,141*,-261,165*,247*,-114,121*,21
CC(C)Cc1nc(SCC(=O)NCC2CCCO2)c2c(=O)n(C)c(=O)n(C)c2n1 (centres undefined),-3,0,-9,1,0,4,.,.
C[n+]1cc(C(=O)N2CCCCC2)ccc1/C=C/c1c[nH]c2ccccc12,-147,143*,-77,27*,79*,-38,40*,14
Cc1ccc(N(C(=O)Cn2nnc(-c3cccs3)n2)C(C(=O)NC2CCCC2)c2ccncc2)cc1 (centres undefined),-7,8,21,-5,4,4,.,.
Clc1ccc2[nH]c3c(NCCN4CCOCC4)ncnc3c2c1,-9,-6,9,19*,-4,-3,4,16
N#C/C(=C\c1ccc(N2CCOCC2)o1)C(=O)NCCc1ccccc1,-88,64*,-297,72*,200*,-140,78*,8
Cc1cccc(Cl)c1NC(=O)N1CCCN(c2nc3ccc(Cl)cc3s2)CC1,-8,5,0,4,1,2,.,.
Cc1ccc2oc(=O)c3cc(C(=O)NCCCN4C(C)CCCC4C)sc3c2c1 (centres undefined),2,-2,-20,4,3,-4,.,.
CC(=O)OCC(=O)C1(O)CCC2C3CCC4=CC(=O)CCC4(C)C3(Cl)C(O)CC21C (centres undefined),2,0,-2,.,1,2,.,.
SMILES,Cardiac RTF inh,RTF Ca sens act,CRFBP-R2 block,IDE inh,CRFBP-R2 agonist,IDE act,IDE cell inh cf,HEK cytotox
O=C(NN1C(=O)/C(=C/c2cccc(O)c2)SC1=S)c1ccccc1O,3,-4,8,-1,0,5,.,.
CCN1C(=O)c2cccc3c(N)ccc(c23)C1=O,i,+,-136,24*,213,0,61*,11
N#C/C(=C\c1ccc(N2CCOCC2)o1)C(=O)NC1CCCCC1,-62,45*,-86,46*,96*,-37,48*,17
COc1ccc2c(Cl)c(C(=O)N/N=C3\CCCC(=O)C3)sc2c1,-80,41*,-64,22*,79*,-18,31*,11
O=S(=O)(c1ccc(N=C2NN=C(c3cc(F)ccc3F)CS2)cc1)N1CCOCC1,.,.,3,.,-1,.,.,.
CC(Oc1ccc(Br)cc1)C(=O)Nc1cc(Cl)ccc1N1CCN(C)CC1 (centres undefined),-15,0,0,7,0,0,.,.
COc1cc(/C=C2\SC(=N)N(c3ccc(F)cc3)C2=O)ccc1O,-18,1,-19,26*,6,-14,19*,20
O=C(O)Cc1sc(NC2CCCCC2)nc1-c1ccc(Cl)cc1,9,6,-14,20*,1,8,-3,11
c1ccc2c(c1)[nH]c1c(N3CCCC3)ncnc12,3,2,11,16*,-4,-12,10,49*
COc1ccc2c(c1)c(/C=C/c1cc[n+](C)cc1)cn2C,-77,75*,-4,27*,30,-19,47*,44*
Cn1cccc1/C=C1\CCC/C(=C\c2cccn2C)C1=O,-310,181*,-185,71*,155*,-74,118*,23*
COc1ccc(CN2CC(=O)N(c3ccc(Cl)cc3)C2=S)cc1OC,-5,2,16,3,-4,2,.,.
N#CCCN(CCC#N)C(=O)C1c2ccccc2Oc2ccccc21,-22,12,13,-2,-1,7,.,.
